Measurements taken from PubChem BioAssay AID488851 (National Center for Advancing Translational Sciences (NCATS), 2010).
Results filed as inconclusive are left out. Values without a mark were called inactive. Active and inactive are the calls of the source. The call rests on the fitted dose curve; in most records, active means well fitted activation curve with a large enough effect; inconclusive means small, poorly fitted or top-dose-only effect; inactive means flat fitted curve, though single readings scatter.

What follows are compounds tested against Lysosomal acid glucosylceramidase (Homo sapiens) (UniProt P04062) (assay: qHTS Assay for Inhibitors and Activators of N370S glucocerebrosidase as a Potential Chaperone Treatment of Gaucher Disease: Purified Non-mutant Confirmation for Probe SAR). Conditions: purified GC, 4MU-beta-glucoside fluorescence, 40 min; series mostly up to 57.5 µM; activity change, negative = inhibition: at the top concentration.
From the text: NIH Chemical Genomics Center [NCGC] NIH Molecular Libraries Probe Production Centers Network [MLPCN] MLPCN Grant: MH086442-01 Assay Submitter (PI): Wei Zheng Glucocerebrosidase (GC) catalyzes the hydrolysis of beta-glucocerebroside to glucose and ceramide in lysosomes. Mutations in the glucocerebrosidase gene result in Gaucher disease, an autosomal recessive lysosomal storage disorder. Many of the mutations encountered in patients with Gaucher disease are missense alterations that may cause misfolding, decreased stability and/or mistrafficking of this lysosomal protein. […] These inhibitors include iminosugar analogs and three non-iminosugar inhibitors identified from a previous HTS of 62,000 compounds with the wild type recombinant enzyme. However, the enhancement of enzyme activity by the chaperone action of an enzyme inhibitor must be balanced against the direct inhibition of the enzyme. An enzyme activator could also function as a chaperone by binding to the enzyme and helping to correct its misfolding and mistrafficking. While activators for GC have not yet been identified, they may have better therapeutic potential than inhibitors. Therefore the discovery and development of chemical activators may provide a new strategy for the chaperone therapy. We have optimized a new assay using N370S mutant GC derived from the spleen of a Gaucher patient. […] In addition, the MLPCN compound library has expanded, which increases the chance of finding new and better probes. This assay characterizes compound activity using purified wildtype enzyme instead of mutant enzyme from tissue homogenate. Compound activity differences may be due to the absence of endogenous cofactors found in tissue homogenate as well as inherent differences in enzyme stability and catalytic activity between the N370S and wildtype forms of the protein.
NCGC Assay Protocol Summary: This is a fluorogenic enzyme assay with 4-methylumbelliferyl-beta-D-glucopyranoside as the substrate and purified wildtype glucocerebrosidase as the enzyme preparation. Upon the hydrolysis of this fluorogenic substrate, the resulting product, […] which can be detected by a standard fluorescence plate reader. Data were normalized to the controls for basal activity (without enzyme) and 100% activity (with enzyme). The AC50 values were determined from concentration-response data modeled with the standard Hill equation. Assay buffer: 50 mM citric acid (titrated with potassium phosphate to pH 5.0), 100 mM potassium chloride, 10 mM sodium chloride, 1 mM magnesium chloride, 0.01% Tween-20. 1536-well assay protocol: (1) Add 2 ul/well of glucocerebrosidase enzyme solution (5 nM final) (2) Add 23 nL compounds in DMSO solution. The final titration was 0.5 nM to 58 uM. (3) Add 2 ul of substrate (1 mM final) (4) Incubate at 37C for 40 min. (5) Add 2 ul stop solution (1M NaOH and 1M Glycine mixture, pH 10) (6) Detect the assay plate in a ViewLux plate reader (PerkinElmer) with Ex=365 nm and Em=440nm. Keywords: Glucocerebrosidase, beta-glucosidase, Gaucher Disease, pharmacological chaperone, chaperone therapy, high throughput screening, glucocerebrosidase inhibitor, MLSMR, MLSCN, NIH Roadmap, qHTS and NCGC

Chain of Lysosomal acid glucosylceramidase (Homo sapiens) (P04062 whole entry, looked up): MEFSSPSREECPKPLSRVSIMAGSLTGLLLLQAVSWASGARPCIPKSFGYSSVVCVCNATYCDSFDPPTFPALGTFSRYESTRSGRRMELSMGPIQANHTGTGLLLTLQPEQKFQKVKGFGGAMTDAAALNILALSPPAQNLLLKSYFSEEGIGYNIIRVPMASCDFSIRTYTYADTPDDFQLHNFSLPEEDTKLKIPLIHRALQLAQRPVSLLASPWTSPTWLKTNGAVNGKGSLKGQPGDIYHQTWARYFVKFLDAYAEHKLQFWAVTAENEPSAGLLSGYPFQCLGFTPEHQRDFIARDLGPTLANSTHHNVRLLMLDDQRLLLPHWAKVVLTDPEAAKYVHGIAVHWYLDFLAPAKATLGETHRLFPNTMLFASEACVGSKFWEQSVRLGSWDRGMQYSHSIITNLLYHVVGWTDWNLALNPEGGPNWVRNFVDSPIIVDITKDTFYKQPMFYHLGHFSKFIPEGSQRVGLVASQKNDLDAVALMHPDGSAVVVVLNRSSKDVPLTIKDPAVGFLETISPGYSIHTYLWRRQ

**Q.** Which Potency does the source give for `Cc1cc(C)n2ncc(C(=O)Nc3ccccc3C)c2n1` here?
**A.** 13 µM (active)

**Q.** With `COc1ccc(NC(=O)c2cnn3c(C)cc(C)nc23)cc1` as the compound, how does the Potency read?
**A.** 16.3 µM (active)

**Q.** `Cc1cc(C)n2ncc(C(=O)NC(C)C)c2n1` was tested. Which Potency did it give?
**A.** 41.1 µM (active)

**Q.** How did the “activity change, negative = inhibition” value turn out when `CC(=O)c1ccc(NC(=O)c2cnn3c(C)cc(C)nc23)cc1` was run?
**A.** 20.5%

**Q.** With `CC(=O)Nc1ccccc1NC(=O)c1cnn2c(C)cc(C)nc12` as the compound, how does the “activity change, negative = inhibition” value read?
**A.** 13.3%

**Q.** How did the Potency turn out when `Cc1ccc(NC(=O)c2cnn3c(C)cc(C)nc23)cc1` was run?
**A.** 9.19 µM (active)

**Q.** For `C#Cc1ccc(NC(=O)c2cnn3c(C)cc(C)nc23)cc1`, which Potency is on record?
**A.** 5.17 µM (active)

**Q.** Which “activity change, negative = inhibition” value does the source give for `Cc1cc(C)n2ncc(C(=O)Nc3ccncc3)c2n1` here?
**A.** 1.71%

**Q.** `Cc1cc(C)n2ncc(C(=O)Nc3ccccc3)c2n1` was tested. Which Potency did it give?
**A.** 7.3 µM (active)

**Q.** How did the “activity change, negative = inhibition” value turn out when `COc1ccc(NC(=O)c2cnn3c(C)cc(C)nc23)cc1OC` was run?
**A.** 21.2%

**Q.** With `Cc1cc(C)n2ncc(C(=O)NC3CCC(C(C)(C)C)CC3)c2n1` (stereo unspecified) as the compound, how does the Potency read?
**A.** 13 µM (active)

**Q.** With `Cc1cc(C)n2ncc(C(=O)Nc3ccc4c(c3)OCCO4)c2n1` as the compound, how does the Potency read?
**A.** 16.3 µM (active)

**Q.** How did the Potency turn out when `O=C(Nc1ccccc1Sc1ccccc1)c1cnn2c1NC(=C1CC1)C=C2C(F)F` was run?
**A.** 32.6 µM (active)

**Q.** Which Potency does the source give for `Cc1cc(C)n2ncc(C(=O)Nc3ccc4c(c3)CCC4)c2n1` here?
**A.** 10.3 µM (active)

**Q.** `CCc1ccc(NC(=O)c2cnn3c(C)cc(C)nc23)cc1` was tested. Which Potency did it give?
**A.** 11.6 µM (active)

**Q.** For `Cc1ccc(NC(=O)c2cnn3c(C)cc(C)nc23)c(C)c1`, which Potency is on record?
**A.** 20.6 µM (active)

**Q.** Which Potency does the source give for `Cc1cc(C)n2ncc(C(=O)Nc3ccc(C)c(C)c3)c2n1` here?
**A.** 5.8 µM (active)

**Q.** For `Cc1cc(C)n2ncc(C(=O)NCc3ccccc3)c2n1`, which Potency is on record?
**A.** 32.6 µM (active)

**Q.** Which Potency does the source give for `Cc1cc(C)n2ncc(C(=O)NC3CCCCC3)c2n1` here?
**A.** 11.6 µM (active)

**Q.** For `CC(=O)c1cccc(NC(=O)c2cnn3c(C)cc(C)nc23)c1`, which Potency is on record?
**A.** 32.6 µM (active)

**Q.** With `Cc1cc(C)n2ncc(C(=O)Nc3ccc(C(F)(F)F)cc3)c2n1` as the compound, how does the Potency read?
**A.** 6.51 µM (active)

**Q.** How did the Potency turn out when `Cc1cc(C)n2ncc(C(=O)Nc3ccc4c(c3)OCO4)c2n1` was run?
**A.** 10.3 µM (active)

**Q.** For `Cc1cccc(NC(=O)c2cnn3c(C)cc(C)nc23)c1`, which Potency is on record?
**A.** 16.3 µM (active)

**Q.** How did the “activity change, negative = inhibition” value turn out when `Cc1cc(C)n2ncc(C(=O)Nc3cccc(C#N)c3)c2n1` was run?
**A.** 5.68% [at 19 µM]

**Q.** For `COc1ccc(NC(=O)c2cnn3c(C)cc(C)nc23)cc1Cl`, which Potency is on record?
**A.** 20.6 µM (active)

**Q.** With `Cc1cc(C)n2ncc(C(=O)N3CCCC3)c2n1` as the compound, how does the “activity change, negative = inhibition” value read?
**A.** 2.31%

**Q.** How did the Potency turn out when `Cc1cc(C)n2ncc(C(=O)Nc3ccc(Br)cc3)c2n1` was run?
**A.** 16.3 µM (active)

**Q.** With `Cc1cc(C)n2ncc(C(=O)Nc3ccc(S(C)(=O)=O)cc3)c2n1` as the compound, how does the “activity change, negative = inhibition” value read?
**A.** 8.37%

**Q.** With `CNC(=O)c1cnn2c(C)cc(C)nc12` as the compound, how does the “activity change, negative = inhibition” value read?
**A.** -2.54%

**Q.** Which Potency does the source give for `Cc1cc(C)n2ncc(C(=O)NCc3ccco3)c2n1` here?
**A.** 23.1 µM (active)

**Q.** How did the Potency turn out when `COc1ccc(NC(=O)c2cnn3c(C)cc(C)nc23)cc1F` was run?
**A.** 13 µM (active)
